In publication doi:10.1101/2024.03.05.583629:

Biological target: pT7_6His-AlfaTag-HOXD13 (human, UniProt P35453 263-343)
Test: PADIT-seq
Conditions: dsDNA, one strand shown

Sequence of pT7_6His-AlfaTag-HOXD13 (P35453 263-343): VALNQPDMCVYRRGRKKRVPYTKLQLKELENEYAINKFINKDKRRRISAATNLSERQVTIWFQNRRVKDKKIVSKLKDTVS

Compared with “CTCGAGGATATCAAGATCTGGCCTCGGCTTTTTAGACGGAACCTCTAGCTAGCCGACTCACTATAGGGATAATCGCCCTGAGCAAAGACC”, “CTCGAGGATATCAAGATCTGGCCTCGGCCTTTTAGTTGGAACCTCTAGCTAGCCGACTCACTATAGGGATAATCGCCCTGAGCAAAGACC” is higher in binding signal: -0.513 ± 0.133 log2FC for the first, 0.113 ± 0.0927 log2FC for the second.

Going from “CTCGAGGATATCAAGATCTGGCCTCGGCCTTTTATTCGGAACCTCTAGCTAGCCGACTCACTATAGGGATAATCGCCCTGAGCAAAGACC” to “CTCGAGGATATCAAGATCTGGCCTCGGCGTTTTACCCGGAACCTCTAGCTAGCCGACTCACTATAGGGATAATCGCCCTGAGCAAAGACC”, the binding signal falls from 1.67 ± 0.077 log2FC to -0.0427 ± 0.101 log2FC.

Compared with “CTCGAGGATATCAAGATCTGGCCTCGGCATTTTAGTAGGAACCTCTAGCTAGCCGACTCACTATAGGGATAATCGCCCTGAGCAAAGACC”, “CTCGAGGATATCAAGATCTGGCCTCGGCCTCCTAAAAGGAACCTCTAGCTAGCCGACTCACTATAGGGATAATCGCCCTGAGCAAAGACC” is lower in binding signal: 1.68 ± 0.0834 log2FC for the first, 0.715 ± 0.108 log2FC for the second.

Going from “CTCGAGGATATCAAGATCTGGCCTCGGCATTTTAGTGGGAACCTCTAGCTAGCCGACTCACTATAGGGATAATCGCCCTGAGCAAAGACC” to “CTCGAGGATATCAAGATCTGGCCTCGGCCCCTGGGCGGGAACCTCTAGCTAGCCGACTCACTATAGGGATAATCGCCCTGAGCAAAGACC”, the binding signal falls from 1.61 ± 0.0939 log2FC to -0.981 ± 0.122 log2FC.

Going from “CTCGAGGATATCAAGATCTGGCCTCGGCGATCTAAAAGGAACCTCTAGCTAGCCGACTCACTATAGGGATAATCGCCCTGAGCAAAGACC” to “CTCGAGGATATCAAGATCTGGCCTCGGCGTTTTAAAGGGAACCTCTAGCTAGCCGACTCACTATAGGGATAATCGCCCTGAGCAAAGACC”, the binding signal rises from -0.592 ± 0.0883 log2FC to 2.48 ± 0.082 log2FC.
